Test results as given in PubChem BioAssay.
Values without a mark were called inactive. Where a call stands in place of a potency, no number is given. For some of these results: Potency and affinity values are given separately. The source made the active and inactive calls. Unless noted, no rule for the calls is given here.

Tests used:
[1] = antimalarial activity against Dd2 strain (AID 2302;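 active = growth inhibition above 50% at the single 2 µM test dose, taken to imply half-maximal potency below 2 µM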); conditions: P. falciparum Dd2 in RBCs, LDH growth readout, 72 h; at 2 µM; stronger effect = higher value
[2] = human hepatoma cell viability loss – ATP luminescence, cytotoxicity control for P. falciparum antimalarial project, primary screen (AID 2303;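 active = inhibition above 50%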); conditions: HepG2 viability, 24-48 h, at 10 µM, stronger effect = higher value
[3] = target: L-lactate dehydrogenase (Plasmodium falciparum (isolate CDC / Honduras)) (UniProt Q27743); assay: PfLDH activity inhibition – cell lysate, 3D7 strain, counter-screen for P. falciparum growth inhibition project (AID 2304); conditions: P. falciparum 3D7 crude extract, LDH APAD/NBT absorbance; at 2 µM; stronger effect = higher value
[4] = inhibition of 3D7 malaria parasite growth – strain 3D7 (AID 2306); conditions: P. falciparum 3D7 erythrocytic growth, LDH absorbance, 72 h; at 2 µM; stronger effect = higher value
[5] = target: Calcium-dependent protein kinase 1 (Plasmodium falciparum (isolate 3D7)) (UniProt P62344); assay: PfCDPK1 kinase inhibitors, biochemical, TCAMS library (AID 1159585; cut-off not given, nearly all actives have IC50 up to about 0.98 µM;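 also: inhibitors leave more ATP so luminescence rises with inhibition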); conditions: recombinant PfCDPK1, Kinase-Glo ATP depletion luminescence
[6] = target: Plasmodium falciparum protein kinase 6 (PK6, PF3D7_1337100) (UniProt Q8IDW1); assay: PfPK6 kinase inhibitors, biochemical, TCAMS library (AID 1159586); conditions: recombinant PfPK6, Kinase-Glo ATP depletion luminescence
[7] = target: Protein kinase 7 (PK7), Plasmodium falciparum 3D7 (PF3D7_0213400) (UniProt Q7YTF7); assay: inhibition of Plasmodium PK7 catalytic activity – biochemical, TCAMS antimalarial set, Kinase-Glo luminescence (AID 1159587); conditions: recombinant PfPK7, Kinase-Glo ATP depletion luminescence
[8] = target: Calcium-dependent protein kinase 4 (Plasmodium falciparum (isolate 3D7)) (UniProt Q8IBS5); assay: PfCDPK4 kinase inhibitors, biochemical, TCAMS library (AID 1159588; cut-off not given, nearly all actives have IC50 up to about 0.91 µM); conditions: recombinant PfCDPK4, Kinase-Glo ATP depletion luminescence
Sequence of Calcium-dependent protein kinase 4 (Plasmodium falciparum (isolate 3D7)) (Q8IBS5 whole entry, looked up): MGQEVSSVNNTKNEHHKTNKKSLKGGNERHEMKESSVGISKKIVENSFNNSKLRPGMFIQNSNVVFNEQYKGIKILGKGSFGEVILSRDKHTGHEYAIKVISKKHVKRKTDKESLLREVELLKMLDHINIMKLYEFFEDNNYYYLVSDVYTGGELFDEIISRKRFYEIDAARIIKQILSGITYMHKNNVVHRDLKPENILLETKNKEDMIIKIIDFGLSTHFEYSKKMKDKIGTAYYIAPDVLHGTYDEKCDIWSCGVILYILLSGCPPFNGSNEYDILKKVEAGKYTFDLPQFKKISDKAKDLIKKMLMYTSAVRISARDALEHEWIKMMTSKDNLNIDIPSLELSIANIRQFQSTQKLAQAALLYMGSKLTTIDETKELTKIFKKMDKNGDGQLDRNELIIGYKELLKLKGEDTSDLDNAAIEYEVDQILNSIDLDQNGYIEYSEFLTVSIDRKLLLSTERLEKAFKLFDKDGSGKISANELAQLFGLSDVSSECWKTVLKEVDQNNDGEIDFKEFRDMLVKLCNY

Sequence of Calcium-dependent protein kinase 1 (Plasmodium falciparum (isolate 3D7)) (P62344 whole entry, looked up): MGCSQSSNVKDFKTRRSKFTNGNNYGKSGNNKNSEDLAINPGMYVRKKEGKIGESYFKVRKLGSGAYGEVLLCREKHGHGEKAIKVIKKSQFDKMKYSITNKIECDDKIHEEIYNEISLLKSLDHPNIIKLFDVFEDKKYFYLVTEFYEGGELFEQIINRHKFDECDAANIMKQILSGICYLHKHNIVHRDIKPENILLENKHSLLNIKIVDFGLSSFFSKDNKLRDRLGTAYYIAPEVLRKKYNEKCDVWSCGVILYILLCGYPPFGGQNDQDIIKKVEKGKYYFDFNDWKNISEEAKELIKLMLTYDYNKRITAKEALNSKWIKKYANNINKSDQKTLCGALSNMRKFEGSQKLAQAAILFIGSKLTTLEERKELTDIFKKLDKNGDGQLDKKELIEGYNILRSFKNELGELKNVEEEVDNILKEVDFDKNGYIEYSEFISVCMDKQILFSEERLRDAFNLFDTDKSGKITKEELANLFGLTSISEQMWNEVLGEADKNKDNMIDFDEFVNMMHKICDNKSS
Sequence of Plasmodium falciparum protein kinase 6 (PK6, PF3D7_1337100) (Q8IDW1 1-305): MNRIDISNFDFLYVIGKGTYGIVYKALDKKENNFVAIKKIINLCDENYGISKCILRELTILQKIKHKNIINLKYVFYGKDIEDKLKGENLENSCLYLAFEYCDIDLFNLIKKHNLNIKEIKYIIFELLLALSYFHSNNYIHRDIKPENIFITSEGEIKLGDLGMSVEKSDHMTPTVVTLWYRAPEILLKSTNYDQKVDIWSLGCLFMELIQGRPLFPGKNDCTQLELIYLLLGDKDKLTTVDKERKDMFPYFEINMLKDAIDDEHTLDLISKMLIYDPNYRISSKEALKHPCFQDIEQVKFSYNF
Sequence of Protein kinase 7 (PK7), Plasmodium falciparum 3D7 (PF3D7_0213400) (Q7YTF7 1-343): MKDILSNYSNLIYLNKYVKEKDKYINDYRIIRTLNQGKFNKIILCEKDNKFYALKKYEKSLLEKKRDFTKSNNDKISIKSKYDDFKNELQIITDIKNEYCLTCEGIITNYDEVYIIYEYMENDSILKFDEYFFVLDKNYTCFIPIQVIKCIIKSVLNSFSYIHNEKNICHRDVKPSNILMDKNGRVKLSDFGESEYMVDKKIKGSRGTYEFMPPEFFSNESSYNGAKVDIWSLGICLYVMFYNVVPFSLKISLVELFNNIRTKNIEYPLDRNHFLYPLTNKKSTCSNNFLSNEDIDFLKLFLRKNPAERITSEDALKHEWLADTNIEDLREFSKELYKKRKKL
Sequence of L-lactate dehydrogenase (Plasmodium falciparum (isolate CDC / Honduras)) (Q27743 whole entry, looked up): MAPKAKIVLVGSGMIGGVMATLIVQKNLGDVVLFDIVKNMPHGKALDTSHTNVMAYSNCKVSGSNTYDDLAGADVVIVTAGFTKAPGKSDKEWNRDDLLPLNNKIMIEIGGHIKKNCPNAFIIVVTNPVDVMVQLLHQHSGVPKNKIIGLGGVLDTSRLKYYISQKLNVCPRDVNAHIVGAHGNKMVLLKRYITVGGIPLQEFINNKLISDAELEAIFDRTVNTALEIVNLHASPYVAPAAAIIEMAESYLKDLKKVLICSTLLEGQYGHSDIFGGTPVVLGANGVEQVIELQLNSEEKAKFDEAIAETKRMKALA

Compound: CCCN1CC[C@@H](CCCc2ccnc3ccc(O)cc23)[C@@H](CC)C1
- growth inhibition [1]: 14%
- inhibition [2]: 10%
- inhibition [3]: -2%
- growth inhibition [4]: 93% (active)
- outcome [5]: inactive
- outcome [6]: inactive
- outcome [7]: inactive
- outcome [8]: inactive

Compound: CN1CCN(c2ccnc3ccc(NC(=O)Cc4cccc(Cl)c4Cl)cc23)CC1
- growth inhibition [1]: 64% (active)
- inhibition [2]: 8%
- inhibition [3]: 3%
- growth inhibition [4]: 102% (active)
- outcome [5]: inactive
- outcome [6]: inactive
- outcome [7]: inactive
- outcome [8]: inactive

Compound: Cc1ccc(NC(=O)c2ccc(CN3CCCN(CC4CCCCC4)CC3)cc2)cc1
- growth inhibition [1]: 42%
- inhibition [2]: 41%
- inhibition [3]: -3%
- growth inhibition [4]: 93% (active)
- outcome [5]: inactive
- outcome [6]: inactive
- outcome [7]: inactive
- outcome [8]: inactive

Compound: COc1ccccc1CCNC(=O)c1cnc(N2CCN(c3ccncc3)CC2)c(Cl)c1
- growth inhibition [1]: 54% (active)
- inhibition [2]: 30%
- inhibition [3]: 4%
- growth inhibition [4]: 98% (active)
- outcome [5]: inactive
- outcome [6]: inactive
- outcome [7]: inactive
- outcome [8]: inactive

Compound: Nc1nccc2ccc(-c3cccc4ncccc34)cc12
- growth inhibition [1]: 94% (active)
- inhibition [2]: 40%
- inhibition [3]: -1%
- growth inhibition [4]: 98% (active)
- outcome [5]: inactive
- outcome [6]: inactive
- outcome [7]: inactive
- outcome [8]: inactive

Compound: COc1ccc(CC2(c3ccc(F)cc3)N=C(N)N(CCCc3ccc4c(c3)OCO4)C2=O)cc1 (stereo not given)
- growth inhibition [1]: 97% (active)
- inhibition [2]: 60% (active)
- inhibition [3]: 3%
- growth inhibition [4]: 98% (active)
- outcome [5]: inactive
- outcome [6]: inactive
- outcome [7]: inactive
- outcome [8]: inactive

Compound: Cc1cccc2c(CON3C(N)=NC(N)=NC3(C)C)cccc12
- growth inhibition [1]: 94% (active)
- inhibition [2]: 64% (active)
- inhibition [3]: -1%
- growth inhibition [4]: 94% (active)
- outcome [5]: inactive
- outcome [6]: inactive
- outcome [7]: inactive
- outcome [8]: inactive

Compound: CN(C)c1ccnc2ccc(NC(=O)Nc3ccnc4ccccc34)cc12
- growth inhibition [1]: 99% (active)
- inhibition [2]: 15%
- inhibition [3]: 3%
- growth inhibition [4]: 100% (active)
- outcome [5]: inactive
- outcome [6]: inactive
- outcome [7]: inactive
- outcome [8]: inactive

Compound: COc1ccc(NC(=O)c2ccc(-c3nc(-c4ccc(Cl)cc4)cs3)cc2)cc1N1CCN(C)CC1
- growth inhibition [1]: 34%
- inhibition [2]: 30%
- inhibition [3]: 0%
- growth inhibition [4]: 91% (active)
- outcome [5]: inactive
- outcome [6]: inactive
- outcome [7]: inactive
- outcome [8]: inactive

Compound: C=C[C@H]1CN(CCCCCCC)CC[C@H]1CCNc1ccnc2ccc(OC)cc12
- growth inhibition [1]: 81% (active)
- inhibition [2]: 99% (active)
- inhibition [3]: 7%
- growth inhibition [4]: 95% (active)
- outcome [5]: inactive
- outcome [6]: inactive
- outcome [7]: inactive
- outcome [8]: inactive

Compound: O=C(NCCCCN1CCC(O)(c2ccc(Cl)cc2)CC1)c1ccc(Br)cc1
- growth inhibition [1]: 48%
- inhibition [2]: 41%
- inhibition [3]: 4%
- growth inhibition [4]: 82% (active)
- outcome [5]: inactive
- outcome [6]: inactive
- outcome [7]: inactive
- outcome [8]: inactive

Compound: O=c1cc(NCCCNCc2cccc(SC(F)(F)F)c2)[nH]c2ccccc12
- growth inhibition [1]: 94% (active)
- inhibition [2]: -9%
- inhibition [3]: 6%
- growth inhibition [4]: 100% (active)
- outcome [5]: inactive
- outcome [6]: inactive
- outcome [7]: inactive
- outcome [8]: inactive

Compound: Oc1ccc(CN2Cc3ccccc3OC3(CCN(Cc4c[nH]c5cnccc45)CC3)C2)cc1
- growth inhibition [1]: 3%
- inhibition [2]: 17%
- inhibition [3]: -6%
- growth inhibition [4]: 101% (active)
- outcome [5]: inactive
- outcome [6]: inactive
- outcome [7]: inactive
- outcome [8]: inactive

Compound: CCc1nc2nc(C)cc(Nc3ccc4c(c3)OCCO4)n2n1
- growth inhibition [1]: 55% (active)
- inhibition [2]: 8%
- inhibition [3]: -1%
- growth inhibition [4]: 88% (active)
- outcome [5]: inactive
- outcome [6]: inactive
- outcome [7]: inactive
- outcome [8]: inactive

Compound: O=S(=O)(NCCN1CCCC1)c1ccc(-c2cccc(CNCc3ccccc3)c2)s1
- growth inhibition [1]: 43%
- inhibition [2]: 44%
- inhibition [3]: 0%
- growth inhibition [4]: 94% (active)
- outcome [5]: inactive
- outcome [6]: inactive
- outcome [7]: inactive
- outcome [8]: inactive

Compound: COc1ccccc1Nc1nc(NC2CCN(C)CC2)cc(-c2cccc(C(F)(F)F)c2)n1
- growth inhibition [1]: 71% (active)
- inhibition [2]: 100% (active)
- inhibition [3]: -10%
- growth inhibition [4]: 95% (active)
- outcome [5]: inactive
- outcome [6]: inactive
- outcome [7]: inactive
- outcome [8]: inactive

Compound: Cc1cccc2[nH]c(-c3cccc(-c4ccc(NC(=O)Nc5ccc(Cl)cc5)cc4)c3)nc12
- growth inhibition [1]: 96% (active)
- inhibition [2]: 63% (active)
- inhibition [3]: 0%
- growth inhibition [4]: 100% (active)
- outcome [5]: inactive
- outcome [6]: inactive
- outcome [7]: inactive
- outcome [8]: inactive

Compound: COc1ccc2nccc([C@H](O)CN3CCC(NCc4nc5c(F)cccc5[nH]4)CC3)c2c1
- growth inhibition [1]: 0%
- inhibition [2]: 0%
- inhibition [3]: -1%
- growth inhibition [4]: 98% (active)
- outcome [5]: inactive
- outcome [6]: inactive
- outcome [7]: inactive
- outcome [8]: inactive

Compound: CCCCn1c(N)c(N(Cc2ccco2)C(=O)C=Cc2cc(OC)c3c(c2)OCCO3)c(=O)[nH]c1=O
- growth inhibition [1]: 94% (active)
- inhibition [2]: 4%
- inhibition [3]: 2%
- growth inhibition [4]: 85% (active)
- outcome [5]: inactive
- outcome [6]: inactive
- outcome [7]: inactive
- outcome [8]: inactive

Compound: COc1cccc(-c2cc(C(=O)Nc3ccc4nc(-c5ccccc5)[nH]c4c3)[nH]n2)c1
- growth inhibition [1]: 65% (active)
- inhibition [2]: 68% (active)
- inhibition [3]: 2%
- growth inhibition [4]: 100% (active)
- outcome [5]: inactive
- outcome [6]: inactive
- outcome [7]: inactive
- outcome [8]: inactive
